High-throughput results from PubChem BioAssay.
KDM5B inhibitor – KDM5B demethylase inhibition | KDM5B demethylase, FDH-coupled NADH fluorescence (FDH is formaldehyde dehydrogenase) | AID 1347165 | Potency, µM (series often up to 57.7 µM), hits mostly inhibitors | Q9UGL1 | 2.6% of 220,000 active; active = well fitted inhibition curve with a large enough effect; also: nearly all actives have a fitted effect of over 70% in size
Target sequence (Q9UGL1 whole entry, looked up): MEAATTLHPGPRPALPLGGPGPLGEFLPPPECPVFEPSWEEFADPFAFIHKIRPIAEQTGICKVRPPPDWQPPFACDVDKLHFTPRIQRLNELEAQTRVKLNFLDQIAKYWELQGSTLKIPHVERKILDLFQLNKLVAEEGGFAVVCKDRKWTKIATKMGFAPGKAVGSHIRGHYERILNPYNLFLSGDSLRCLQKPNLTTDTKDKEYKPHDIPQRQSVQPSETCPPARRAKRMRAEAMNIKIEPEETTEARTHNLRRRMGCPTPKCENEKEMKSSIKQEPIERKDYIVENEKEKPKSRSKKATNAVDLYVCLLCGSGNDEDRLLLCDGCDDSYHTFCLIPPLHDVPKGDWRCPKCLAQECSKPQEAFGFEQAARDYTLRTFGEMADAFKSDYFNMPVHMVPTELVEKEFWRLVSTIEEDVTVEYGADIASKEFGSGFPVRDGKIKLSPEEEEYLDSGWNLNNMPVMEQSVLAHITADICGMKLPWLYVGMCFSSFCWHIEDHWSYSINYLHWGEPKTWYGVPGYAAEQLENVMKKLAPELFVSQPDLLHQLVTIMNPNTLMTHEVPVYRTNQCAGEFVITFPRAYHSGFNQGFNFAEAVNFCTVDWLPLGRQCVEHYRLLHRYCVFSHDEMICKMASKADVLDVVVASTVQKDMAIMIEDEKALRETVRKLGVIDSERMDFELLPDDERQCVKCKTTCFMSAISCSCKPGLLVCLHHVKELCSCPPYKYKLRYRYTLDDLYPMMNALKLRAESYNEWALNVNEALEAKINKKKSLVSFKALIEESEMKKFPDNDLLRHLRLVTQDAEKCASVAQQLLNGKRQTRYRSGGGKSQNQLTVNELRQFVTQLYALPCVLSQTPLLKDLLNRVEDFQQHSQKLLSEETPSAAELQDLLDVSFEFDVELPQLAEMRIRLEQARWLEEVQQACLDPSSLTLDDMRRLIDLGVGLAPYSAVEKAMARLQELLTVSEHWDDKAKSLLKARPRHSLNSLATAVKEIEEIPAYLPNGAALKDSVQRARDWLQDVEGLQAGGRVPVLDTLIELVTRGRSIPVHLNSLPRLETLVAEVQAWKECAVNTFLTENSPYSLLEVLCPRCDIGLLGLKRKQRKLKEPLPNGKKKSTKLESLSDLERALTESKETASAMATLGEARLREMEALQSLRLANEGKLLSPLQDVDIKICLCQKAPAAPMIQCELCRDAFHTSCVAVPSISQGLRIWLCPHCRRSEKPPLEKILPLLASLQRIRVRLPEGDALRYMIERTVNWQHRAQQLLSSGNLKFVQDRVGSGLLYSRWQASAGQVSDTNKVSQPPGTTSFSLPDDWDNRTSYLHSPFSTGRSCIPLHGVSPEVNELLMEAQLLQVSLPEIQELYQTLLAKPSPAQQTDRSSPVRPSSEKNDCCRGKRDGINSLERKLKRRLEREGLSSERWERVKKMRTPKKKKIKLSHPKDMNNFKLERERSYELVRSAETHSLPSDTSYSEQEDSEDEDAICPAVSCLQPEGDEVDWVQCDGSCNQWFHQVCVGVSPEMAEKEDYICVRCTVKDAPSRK
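KDM5BΔAP (200 nM final) in 50 mM HEPES pH 7.5, 0.01% Tween-20 was preincubated 10 min at RT with compound over a concentration range. Substrate mix (H3K4me3 12.5 µM, α-KG 25 µM, Fe²⁺, ascorbate, NAD⁺, FDH) was added, and NADH fluorescence change over 30 min gave dose-response curves.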
Of the large screens only hits and unclear results are named; the others gave an inactive call. This is one part of a sample in which hits are shown more often than they occur.

Cn1cnc2c1c(=O)n(CC(=O)NCC1(c3ccccc3)CCCC1)c(=O)n2C	none
CCCc1noc(-c2cccn3c(CNC(=O)C4CC4)nnc23)n1	KDM5B inhibitor 25µM
Cc1ccc(NC(=O)CN(c2ccccc2F)S(=O)(=O)c2ccccc2)c(C)c1	none
CCOC(=O)C(NC(=O)c1ccc(OC)cc1)(Nc1ccccc1F)C(F)(F)F (stereo not given)	none
CSc1ccc(-c2nc3c([nH]2)CC(C)(C)CNC3=O)cc1	KDM5B inhibitor 28µM
CC(NC(=O)CSc1cc(C(=O)NC2CC2)c2ccccc2n1)C1CC1 (stereo not given)	none
COc1ccc2nc3n(c2c1)[C@@H](CNC1CCOCC1)COC3	none
COCc1nc2nc(-c3ccccc3)c(-c3ccc(O)c(F)c3)cc2n1C	none
COc1ccc(C(=O)N2CCCC3(CCC(=O)N(Cc4ccncc4)C3)C2)o1 (stereo not given)	none
CCOc1cccc2cc(-c3cc(=O)oc4cc(OCC(=O)OC(C)(C)C)ccc34)c(=O)oc12	none
O=C(NCCCc1ccccc1F)[C@@]12CNC[C@@H]1CN(Cc1ccccc1)C2	none
COc1cccc(-c2nc(-c3cc4ccccc4o3)cs2)c1OC	none
CC(C)c1ccc(N2C(=O)[C@@H]3C[C@@H](NC(=O)C4CCN(c5nccc(C(F)(F)F)n5)CC4)CCN3C2=O)cc1	KDM5B inhibitor 28.2µM
O=C1CCCCN1CCNc1ccc(-c2nc(-c3ccccc3F)no2)cn1	KDM5B inhibitor 32µM
CC(=O)c1cc(C(=O)NCc2cccnc2N(C)Cc2ccccc2)cs1	none
O=C(O)Cn1nc(C2CC2)nc1CCCN1CCCC1=O	none
Cc1nnc(-c2cc(-c3cccc(N(C)C)c3)ccn2)n1Cc1ccncc1	none
O=C(O)CCc1ccc(S(=O)(=O)NCc2ccc(F)cc2)cc1	none
Cc1ccc(-c2cc(C(=O)O)c3cccc(C)c3n2)cc1C	none
COc1ccccc1C(=O)NCc1nnc2ccc(-c3ccc(C)cc3)nn12	KDM5B inhibitor 13µM
COc1ccc(-c2noc(-c3nc(-c4ccccc4F)no3)n2)cc1OC	none
CC(C)n1nc(C(=O)NCc2ccc3c(c2)OCO3)c2ccccc2c1=O	none
CCCc1nn(-c2ccccc2C)c(OC(C)=O)c1-c1ccc(NC(C)=O)cc1	none
O=C(NCc1ccncc1)c1cc(-c2ccncc2)nc2ccccc12	none
Cc1nn(C)c(C)c1CCC(=O)N1C[C@@H](Oc2cccnc2)C[C@H]1C(=O)NC1CC1	none
